The values below come from PubChem BioAssay AID581 (PCMD, 2007).

Hit rate of the full screen: of about 62,000 compounds, about 95 (0.2%) were called active. This is one part of a sample in which actives are shown more often than they occur. A number with no mark means an inactive call.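 The calls were made as follows: active = inhibition above 20% in each of the two mixture wells holding the compound; inactive = inhibition of 20% or less in either well.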

Cathepsin G (Homo sapiens), sequence (P08311 21-244 limits assumed): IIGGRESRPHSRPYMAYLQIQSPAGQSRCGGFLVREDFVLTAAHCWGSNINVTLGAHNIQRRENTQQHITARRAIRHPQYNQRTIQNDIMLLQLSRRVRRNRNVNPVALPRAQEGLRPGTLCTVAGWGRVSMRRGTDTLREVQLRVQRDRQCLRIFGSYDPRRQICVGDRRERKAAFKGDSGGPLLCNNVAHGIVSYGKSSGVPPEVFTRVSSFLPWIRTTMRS

This experiment addresses Cathepsin G (Homo sapiens) (UniProt P08311). In words: blockers of neutrophil cathepsin G protease – biochemical, pooled compound mixtures, AMC fluorescence, primary screen (AID 581).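 Also: 0% = enzyme control without mixture and 100% = blank lacking enzyme.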 To be noted: purified enzyme, AMC-tetrapeptide fluorescence, hits give high values, screened at 5 µM (by protocol).
As a reminder, the inhibition is the relative decrease from the control value, in per cent. Turning to `COCCCNC(=O)CCc1nc2cccnc2n1Cc1ccc(OC)cc1`, the inhibition is 11.7%. For `CCOC(=O)c1nnn(-c2nonc2OC)c1-c1ccccc1`, the inhibition was -2.37%. On to `COc1ccc(N2C(=O)C3CCCN3C2c2cccc(OC)c2)cc1` (stereo not drawn), for which the inhibition was -5.7%. In the case of `COc1cc(Br)cc(/C=N/c2ncn[nH]2)c1O`, the inhibition was 10.2%. In the case of `Cc1cccc(NC(=O)COc2ccc(Br)cc2C)n1` it was 2.75%; in that of `O=C1N(Cc2ccc3c(c2)OCO3)c2ccccc2C1(O)c1c[nH]c2ccccc12` (stereo not drawn), 1.27%. On to `CCS(=O)(=O)NCCc1ccc(OC)c(OC)c1`, for which the inhibition was 13.1%. Consider `Cc1nnc(SCC(=O)NCCOc2ccc(Cl)cc2)n1-c1ccccc1`, for which the inhibition was 6.24%. Regarding `Cc1ccc(S(=O)(=O)N2CCN(Cc3cccc(C)c3O)CC2)cc1`, the inhibition was 2.48%. As to `COCCNc1nc(-n2nc(C)cc2C)nc2sc3c(c12)CCCC3`, the inhibition was -7.79%. Turning to `O=C1CC(c2ccccc2)CC(O)=C1C=NCCN1CCOCC1` (stereo not drawn), the inhibition is 14.8%.

As for `O=C(CCCn1c(=O)oc2ccccc21)Nc1cccnc1`, the inhibition is -1.41%.

In the case of `c1ccc2cc(OCCN3CCCC3)ccc2c1`, the inhibition was -4.75%. As for `COc1ccc(-n2c(SCC(=O)OC(C)C)nnc2-c2ccccn2)cc1`, the inhibition is 7.94%. The figure for `Cc1ccc(-c2nc(CS(=O)CC(=O)NC3CCCC3)c(C)o2)cc1` (stereo not drawn) is -3.33%; for `N#CC1=C(N)Oc2n[nH]c(CSc3ccccc3)c2C12C(=O)Nc1ccccc12` (stereo not drawn) it is 13.8%; for `O=C1N=C(N2CCOCC2)CS1` it is -2.67%. For `O=C1CCCC(O)=C1C=NCCc1ccccc1`, the inhibition was 33.4% (active). Take `Cc1ccc(S(=O)(=O)N(C)CC(=O)NC2CCCC2)cc1`: the inhibition is 1.06%. With `O=C(Cn1nc(Cc2cccnc2)c2ccccc2c1=O)NCC1COc2ccccc2O1` (stereo not drawn), the inhibition is 8.5%. For `O=C(Nc1ccc(S(=O)(=O)N2CCCC2)cc1Cl)C1=COCCO1`, the inhibition is -0.78%. Turning to `Cc1cc(C(F)(F)F)nn1-c1nc(-c2ccco2)cc(C(F)(F)F)n1`, the inhibition was -9.21%. Consider `Nc1c(C(=O)NCc2ccccc2)nnn1Cc1cccc(Cl)c1`, for which the inhibition is -2.37%. For the compound `COc1ccc2c(c1)CCc1c(C(=O)N3CCc4ccccc4C3)noc1-2`, the inhibition was 35% (active). With `COc1ccc(N(Cc2cc3cc(OC)ccc3[nH]c2=O)S(C)(=O)=O)cc1`, the inhibition is -3.1%. The figure for `Cc1ccc2cc3cc(C(=O)N4CCCCCC4)oc3nc2c1` is 8.2%; for `COC(=O)c1cc(NC(=O)CN2CCC(C(N)=O)(N3CCCCC3)CC2)cc(C(=O)OC)c1` it is -6.63%.

Take `O=C1CCC(C(=O)Nc2ccc(OC(F)F)cc2)N1` (stereo not drawn): the inhibition was 1.46%. With `CCOc1cc(CO)ccc1OCC(=O)N1CCCCC1`, the inhibition is 4.5%. In the case of `COCCOC(=O)C1=C(C)Nc2nc(C)nn2C1c1ccccc1` (stereo not drawn) it was -6.8%; in that of `CCOC(=O)c1c(NC(=O)CSc2nnc(Cc3csc(N)n3)n2C)sc(C)c1C`, -4.19%; in that of `O=C(Nc1cc(=O)[nH]c2ncnn12)c1ccccc1Cl`, -3.08%.

In the case of `CSc1ccc(-c2c(C#N)c(N)nc3c2c(C)nn3-c2ccccc2)cc1`, the inhibition is 5.96%. On to `C/C(N)=C(\C#N)C(=O)NCCc1ccccn1`, for which the inhibition is 2.5%. With `CCOc1ccc(CC(=O)Nc2ccc(S(=O)(=O)Nc3cc(C)on3)cc2)cc1OCC`, the inhibition is 6.78%. With `CN(C(=O)c1ccccn1)c1nnc(-c2ccccn2)s1`, the inhibition is 10.6%. The figure for `O=C(COc1ccccc1Cl)Nn1cnnc1` is 3.79%; for `Cc1ccccc1OCCC(=O)Nc1c(C)n(C)n(-c2ccccc2)c1=O` it is 16.9%. Consider `ON=C1/C(=N\O)CC2(C/C1=N/O)OCCO2`, for which the inhibition was -0.38%. With `CCOC(=O)c1ccc(NC(=O)Cn2nnc(-c3ccc(C)cc3)n2)cc1`, the inhibition was -7.1%.

As for `CCOC(=O)c1ccc(NC(=O)CSc2ncccn2)cc1`, the inhibition is -1.62%.

With `CSc1nsc(SC)c1NC(=O)OC1CCCCC1`, the inhibition was 7.19%. `COc1ccc(OC)c(C(=O)c2coc3ccc(OC)cc23)c1`: the inhibition was -10.9%. `COc1ccc(C2CC(c3ccccc3)Nc3ncnn32)cc1` (stereo not drawn): the inhibition is -0.07%. In the case of `Cc1ccc(CNC(=O)C2CCCN(S(C)(=O)=O)C2)cc1` (stereo not drawn) it was -3.54%. The figure for `Cc1nnc(NC2=NCCCCC2)o1` is -1.69%; for `COc1ccc2c(c1)CCc1c(C(=O)N3CCCC3)noc1-2` it is 18.8%; for `COc1ccc2nc(N3CCCC(O)C3)c(C#N)cc2c1` (stereo not drawn) it is 7.5%. Regarding `Cc1occc1C(=O)Nc1nnc(-c2ccncc2)s1`, the inhibition is 39.2%. Take `COc1ccc(OC)c(NC(=O)CN2CCN(C(=O)c3ccco3)CC2)c1`: the inhibition was 9.79%. The figure for `COc1ccc(C(=O)n2nc(-c3ccc(Cl)cc3)nc2N)cc1OC` is 37.8% (active). The figure for `CSc1ccc(S(=O)(=O)Nc2cccc(F)c2)cc1` is -1.91%; for `COCCCN1C(=O)c2ccc(C(=O)Nc3ccc(OC)cc3OC)cc2C1=O` it is -4.08%. `CCCN1Cc2cccc(C(=O)NCc3ccccc3)c2C1=O`: the inhibition was -0.625%.

Regarding `C[C@H](NC(=O)NCCc1ccccc1)C(=O)O`, the inhibition is 2.02%.

Regarding `CCc1nc(Nc2ccc3nccnc3c2)c2oc3ccccc3c2n1`, the inhibition was -2.89%. With `CC1(N2CCOCC2)CC2(O)C(=[N+]1[O-])CCc1nonc12` (stereo not drawn), the inhibition is 11.9%.

In the case of `Fc1ccc(Br)cc1/C=N/n1cnnc1`, the inhibition is -0.86%. Take `COc1ccc2occ(C(=O)c3ccc(N=C(C)N(C)C)cc3)c2c1`: the inhibition is -7.35%.

On to `O=C(O)CSC(NC(=O)c1cccnc1)(C(F)(F)F)C(F)(F)F`, for which the inhibition was 4.23%. In the case of `CN(C)c1cc(N)c2ccccc2n1` (tested in a mixture with another compound) it was 2.17%; in that of `COc1ccc(C(=O)Cn2nnc(-c3ccc(N4CCOCC4)cc3)n2)cc1OC`, 2.19%; in that of `CC(=O)CCS(=O)(=O)c1ccc(C)c(C)c1`, -14.8%.
